The full ranking holds about 2,900 compounds; the median of “NF-kB SEAP reporter activity, fold change vs agonist alone” is about 0.99, and the highest 2% start at about 2.6. Many of the other results were omitted from the sample, so the highest values are more common in it than they were.
Columns and labels:
[1] = test system: RAW-Dual; test: NF-kB SEAP reporter activity, fold change vs agonist alone; higher = enhanced NF-kB activity
Outline: (§1)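 Cytotoxic wells were those whose IncuCyte confluency was below 70% of agonist controls in both mask sets. The cells were RAW-Dual macrophages at 50,000 cells/well in DMEM on 384-well plates, dosed with 50 nL of library stock by pin tool, stimulated with a PRR agonist 1 h later, and kept at 37 °C, 5% CO2 for 20 hours. IRF and NF-κB reporter activity, as fold change over agonist-alone wells, came from supernatant read by QuantiLuc luminescence and QuantiBlue absorbance, respectively.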

[2] = test system: RAW-Dual; test: NF-kB SEAP reporter activity, fold change vs agonist alone; cytotoxicity flag (confluency mask): not cytotoxic; library stock concentration (final ~1000-fold dilution): 10 mM; higher = enhanced NF-kB activity
Outline: as §1

[3] = test system: RAW-Dual; test: NF-kB SEAP reporter activity, fold change vs agonist alone; cytotoxicity flag (confluency mask): cytotoxic (confluency <70% of control); library stock concentration (final ~1000-fold dilution): 10 mM; higher = enhanced NF-kB activity
Outline: as §1

[4] = test system: RAW-Dual; test: NF-kB SEAP reporter activity, fold change vs agonist alone; cytotoxicity flag (confluency mask): not cytotoxic; library stock concentration (final ~1000-fold dilution): 10 mM water; higher = enhanced NF-kB activity
Outline: as §1

[5] = library stock concentration (final ~1000-fold dilution): 10 mM, cytotoxicity flag (confluency mask): not cytotoxic, agonist: Imiquimod (TLR7) […]
[6] = library stock concentration (final ~1000-fold dilution): 10 mM, cytotoxicity flag (confluency mask): not cytotoxic, agonist: MPLA (TLR4) […]
[7] = agonist: ODN 1826 (TLR9) 0.5 ug/mL
[8] = agonist: Pam2CSK4 (TLR2/6) 0.1 ug/mL
[9] = agonist: Pam3CSK4 (TLR2/1) 0.1 ug/mL
[10] = library stock concentration (final ~1000-fold dilution): 10 mM, cytotoxicity flag (confluency mask): cytotoxic (confluency <70% of control), agonist: Imiquimod (TLR7) […]
[11] = library stock concentration (final ~1000-fold dilution): 10 mM, cytotoxicity flag (confluency mask): cytotoxic (confluency <70% of control), agonist: MPLA (TLR4) […]
[12] = library stock concentration (final ~1000-fold dilution): 10 mM water, cytotoxicity flag (confluency mask): not cytotoxic, agonist: Imiquimod (TLR7) […]
[13] = library stock concentration (final ~1000-fold dilution): 10 mM water, cytotoxicity flag (confluency mask): not cytotoxic, agonist: MPLA (TLR4) […]

CC1CCC/C=C/C2CC(O)CC2C(O)/C=C/C(=O)O1 (stereo not drawn)
NF-kB SEAP reporter activity [1, 5]: 1.48 | NF-kB SEAP reporter activity [1, 6]: 0.636 | NF-kB SEAP reporter activity ([2]; agonist: LPS (TLR4) 0.1 ug/mL): 0.305 | NF-kB SEAP reporter activity [2, 7]: 0.297 | NF-kB SEAP reporter activity [2, 8]: 0.209 | NF-kB SEAP reporter activity [2, 9]: 0.469

O=C(O)CCCc1ccc(N(CCCl)CCCl)cc1
NF-kB SEAP reporter activity [1, 5]: 0.998 | NF-kB SEAP reporter activity [1, 6]: 1 | NF-kB SEAP reporter activity ([2]; agonist: LPS (TLR4) 0.1 ug/mL): 0.89 | NF-kB SEAP reporter activity [2, 7]: 1.04 | NF-kB SEAP reporter activity [2, 8]: 1.21 | NF-kB SEAP reporter activity [2, 9]: 1.24

Cn1c(CCCCCCC(=O)NO)nc2cc(N(CCCl)CCCl)ccc21
NF-kB SEAP reporter activity [1, 10]: 1.62 | NF-kB SEAP reporter activity [1, 11]: 2.33 | NF-kB SEAP reporter activity ([3]; agonist: LPS (TLR4) 0.1 ug/mL): 3.35 | NF-kB SEAP reporter activity [3, 7]: 1.5 | NF-kB SEAP reporter activity [3, 8]: 1.55 | NF-kB SEAP reporter activity [3, 9]: 1.91

Cl.O=C(O)Cc1c[nH]cn1
NF-kB SEAP reporter activity [1, 5]: 0.935 | NF-kB SEAP reporter activity [1, 6]: 1.05 | NF-kB SEAP reporter activity ([2]; agonist: LPS (TLR4) 0.1 ug/mL): 1.34 | NF-kB SEAP reporter activity [2, 7]: 0.991 | NF-kB SEAP reporter activity [2, 8]: 0.973 | NF-kB SEAP reporter activity [2, 9]: 0.728

CNC1C(O)C(OC2C(N)CC(N)C(OC3OC(C(C)O)C(O)C(O)C3N)C2O)OCC1(C)O.O=S(=O)(O)O.O=S(=O)(O)O (stereo not drawn)
NF-kB SEAP reporter activity [1, 12]: 0.947 | NF-kB SEAP reporter activity [1, 13]: 1.07 | NF-kB SEAP reporter activity ([4]; agonist: LPS (TLR4) 0.1 ug/mL): 1.15 | NF-kB SEAP reporter activity [4, 7]: 1.26 | NF-kB SEAP reporter activity [4, 8]: 1.15 | NF-kB SEAP reporter activity [4, 9]: 1.12

CC12NC(Cc3ccccc31)c1ccccc12.O=C(O)/C=C\C(=O)O (stereo not drawn)
NF-kB SEAP reporter activity [1, 5]: 1.16 | NF-kB SEAP reporter activity [1, 6]: 1.1 | NF-kB SEAP reporter activity ([2]; agonist: LPS (TLR4) 0.1 ug/mL): 1.25 | NF-kB SEAP reporter activity [2, 7]: 0.851 | NF-kB SEAP reporter activity [2, 8]: 1.13 | NF-kB SEAP reporter activity [2, 9]: 1.15

COc1cc(C)[nH]c(=O)c1CNC(=O)c1c(C)n(C(C)C2CCN(CC(F)(F)F)CC2)c2ccccc12 (stereo not drawn)
NF-kB SEAP reporter activity [1, 5]: 0.35 | NF-kB SEAP reporter activity [1, 6]: 0.914 | NF-kB SEAP reporter activity ([2]; agonist: LPS (TLR4) 0.1 ug/mL): 0.78 | NF-kB SEAP reporter activity [2, 7]: 0.953 | NF-kB SEAP reporter activity [2, 8]: 0.647 | NF-kB SEAP reporter activity [2, 9]: 0.74

CC(N)C(=O)NC(CO)C(=O)NC(C(=O)NC(C(=O)NC(C(=O)NC(CC(N)=O)C(=O)NC(Cc1ccc(O)cc1)C(=O)NC(C(N)=O)C(C)O)C(C)O)C(C)O)C(C)O (stereo not drawn)
NF-kB SEAP reporter activity [1, 12]: 0.968 | NF-kB SEAP reporter activity [1, 13]: 1.05 | NF-kB SEAP reporter activity ([4]; agonist: LPS (TLR4) 0.1 ug/mL): 1.17 | NF-kB SEAP reporter activity [4, 7]: 1.25 | NF-kB SEAP reporter activity [4, 8]: 1.16 | NF-kB SEAP reporter activity [4, 9]: 1.06

C=C(C)C1Cc2c(ccc3c2OC2COc4cc(OC)c(OC)cc4C2C3=O)O1 (stereo not drawn)
NF-kB SEAP reporter activity [1, 5]: 1.87 | NF-kB SEAP reporter activity [1, 6]: 1.85 | NF-kB SEAP reporter activity ([2]; agonist: LPS (TLR4) 0.1 ug/mL): 3.13 | NF-kB SEAP reporter activity [2, 7]: 2.36 | NF-kB SEAP reporter activity [2, 8]: 1.27 | NF-kB SEAP reporter activity [2, 9]: 1.45

CCC1=CC2CN3CCc4c([nH]c5ccccc45)C(C(=O)OC)(C2)C13 (stereo not drawn)
NF-kB SEAP reporter activity [1, 5]: 1.03 | NF-kB SEAP reporter activity [1, 6]: 1.11 | NF-kB SEAP reporter activity ([2]; agonist: LPS (TLR4) 0.1 ug/mL): 1.04 | NF-kB SEAP reporter activity [2, 7]: 1.06 | NF-kB SEAP reporter activity [2, 8]: 0.935 | NF-kB SEAP reporter activity [2, 9]: 1.03

COC1=CC2C3Cc4ccc(OC)c(O)c4C2(CCN3C)CC1=O.Cl (stereo not drawn)
NF-kB SEAP reporter activity [1, 5]: 0.858 | NF-kB SEAP reporter activity [1, 6]: 0.999 | NF-kB SEAP reporter activity ([2]; agonist: LPS (TLR4) 0.1 ug/mL): 0.877 | NF-kB SEAP reporter activity [2, 7]: 0.884 | NF-kB SEAP reporter activity [2, 8]: 1.16 | NF-kB SEAP reporter activity [2, 9]: 1.09

CN1C2CC(OC(=O)C(CO)c3ccccc3)CC1C1OC12 (stereo not drawn)
NF-kB SEAP reporter activity [1, 5]: 0.917 | NF-kB SEAP reporter activity [1, 6]: 1.04 | NF-kB SEAP reporter activity ([2]; agonist: LPS (TLR4) 0.1 ug/mL): 1.23 | NF-kB SEAP reporter activity [2, 7]: 1.02 | NF-kB SEAP reporter activity [2, 8]: 1.11 | NF-kB SEAP reporter activity [2, 9]: 1.58

CN1Cc2c(ccc3c2OCO3)C2C(O)Cc3cc4c(cc3C21)OCO4 (stereo not drawn)
NF-kB SEAP reporter activity [1, 10]: 1.6 | NF-kB SEAP reporter activity [1, 11]: 1.66 | NF-kB SEAP reporter activity ([3]; agonist: LPS (TLR4) 0.1 ug/mL): 2.16 | NF-kB SEAP reporter activity [3, 7]: 1.75 | NF-kB SEAP reporter activity [3, 8]: 1.42 | NF-kB SEAP reporter activity [3, 9]: 2.18

Reference: the supplement of paper PMC10037445
